The record followed here is PubChem BioAssay AID1347043 (National Center for Advancing Translational Sciences (NCATS), 2019).

Hit rate of the full screen: of about 76,000 compounds, about 1,900 (2.5%) were called active. Entries that show only a call come without a potency. Not shown: some 5% with an inconclusive outcome. This is one part of a sample in which actives are shown more often than they occur. Calls follow the shape of the dose curve; as a rule, active = well fitted inhibition curve with a large enough effect; inconclusive = small, poorly fitted or top-dose-only effect; inactive = flat fitted curve, though single readings scatter.
Potency is read from the fitted curve at half-maximal effect.

Luciferin 4-monooxygenase (Photinus pyralis), sequence (P08659 whole entry, looked up): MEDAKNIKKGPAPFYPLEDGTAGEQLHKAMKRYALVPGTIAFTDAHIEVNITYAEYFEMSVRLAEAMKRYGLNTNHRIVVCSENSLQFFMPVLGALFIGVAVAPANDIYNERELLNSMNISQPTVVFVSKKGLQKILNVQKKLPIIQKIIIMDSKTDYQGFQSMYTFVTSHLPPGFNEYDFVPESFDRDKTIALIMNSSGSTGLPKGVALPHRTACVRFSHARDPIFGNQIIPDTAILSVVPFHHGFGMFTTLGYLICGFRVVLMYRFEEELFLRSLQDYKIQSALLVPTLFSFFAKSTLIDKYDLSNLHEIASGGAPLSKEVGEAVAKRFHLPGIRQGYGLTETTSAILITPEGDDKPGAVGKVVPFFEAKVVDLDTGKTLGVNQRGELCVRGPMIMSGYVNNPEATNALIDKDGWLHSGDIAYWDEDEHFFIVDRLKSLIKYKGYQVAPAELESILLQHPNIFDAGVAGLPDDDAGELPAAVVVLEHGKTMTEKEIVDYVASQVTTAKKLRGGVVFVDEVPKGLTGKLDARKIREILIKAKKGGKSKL

The experiment concerns the target Luciferin 4-monooxygenase (Photinus pyralis) (UniProt P08659). In words: Firefly luciferase inhibition profiling of diverse chemical library using quantitative high-throughput screening. Also: nearly all actives have a fitted effect of over 65% in size. As to conditions: purified P. pyralis luciferase, luminescence, biochemical; series mostly up to 115 µM. In a few lines:
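Luminescence read by CCD imaging after purified firefly luciferase (10nM final) was added to substrate buffer holding 10uM D-luciferin and 10uM ATP, pH 7.5, pre-dosed with compound.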
Regarding `CN(C)c1cccc(Nc2cc3c(cn2)NCCN(Cc2ccccc2)C3)c1`, the Potency result is “inactive”.

As for `Cc1nn2c(c1-c1ccccc1C(C)C)N(C(=O)c1cccc(C#N)c1)CCC2`, the Potency entry is “inactive”.

As to `N#Cc1ccc(O[C@@H]2COCC[C@H]2NC(=O)CCCn2cccn2)cc1`, the Potency entry was “inactive”.

For `CC(C)CCN1CCC2(CC1)CC(=O)c1ccc(Cl)cc1O2`, the Potency is 44.7 µM (active).

`CN(CCNC(=O)CCc1cc2ccccc2[nH]c1=O)C1CCCCC1`: the Potency result is “inactive”.

`O=C(c1ccc2nc(-c3ccc(F)cc3)cn2c1)N1CCSCC1`: the Potency result is “inactive”.

In the case of `COC(=O)[C@@H]1Cc2c([nH]c3ccccc23)[C@H]2C[C@@H](NCCN3CCOCC3)C[C@@H](c3ccccc3)N21`, the Potency entry is “inactive”.

Turning to `O=C(c1ccc2c(c1)[nH]c(=O)n2C1CCC(O)CC1)N1CCc2ccccc2C1` (configuration not stated), the Potency result was “inactive”.

Regarding `COCCn1c(=O)n([C@H]2CCCN(C(=O)c3cc4ccccc4[nH]3)C2)c2ncccc21`, the Potency entry is “inactive”.

Consider `CC(C)c1noc([C@H]2C[C@@H]3C(=O)NCCCCCCN(C(=O)Cc4cccnc4)[C@@H]3C2)n1`, for which the Potency entry was “inactive”.

As for `COc1cccc(-c2ccc(F)c(C(N)=O)c2)c1OC`, the Potency result is “inactive”.

Take `O=C(Nc1cccc(F)c1)N1CCCC(CN2CCOCC2)CC1` (configuration not stated): the Potency entry is “inactive”.

Regarding `O=C(NC1CCN(c2cc(-c3ccc(Cl)cc3)[nH]n2)C1)c1c[nH]c2ccccc12` (configuration not stated), the Potency entry was “inactive”.

Take `CC(=O)NC1(C)CN(Cc2ccc(-c3ccc4c(ccn4C)c3)s2)C1`: the Potency was 0.316 µM (active).

Turning to `CSc1ccc(CNC(=O)c2noc(-c3ccc(C)cc3)n2)cc1`, the Potency result was “inactive”.

As to `O=[N+]([O-])c1ccccc1CN1C[C@H](O)C[C@H]1c1nc(-c2ccc(F)cc2)no1`, the Potency is 50.1 µM (active).

`CN1C(=O)CC(C(=O)O)C12CCN(CCc1ccccn1)CC2` (configuration not stated): the Potency result was “inactive”.

Consider `O=C(NC1CCN(c2cc(-c3ccc(F)cc3)[nH]n2)C1)c1ccc2c(c1)OCO2` (configuration not stated), for which the Potency entry was “inactive”.

Turning to `O=C(Nc1ccccc1)c1nc2c(o1)CCN(Cc1cccc(Cl)c1)CC2`, the Potency was 1.58 µM (active).

As to `CCCCCCOC(=O)C1=CN(C)S(=O)(=O)N=C1C`, the Potency result is “inactive”.

With `CCC(C)(C)NC(=O)c1cccc2c1CCN2C(=O)Nc1ccc(C)cc1`, the Potency is 1.78 µM (active).

On to `Cc1noc(-c2cccc(OC3CN(C(=O)c4ccco4)C3)c2)n1`, for which the Potency result is “inactive”.

Regarding `COc1ccc(CN2CCOc3nc(-c4cc(F)cc(OC)c4)ncc3C2=O)cc1`, the Potency was 28.2 µM (active).

For `COCCc1noc(CC2CCOC3(CCN(C(=O)Nc4ccc5c(c4)OCCO5)CC3)C2)n1` (configuration not stated), the Potency is 35.5 µM (active).

As to `O=C(NC1CCCN(c2cc(-c3ccc(Cl)cc3)[nH]n2)C1)c1ccncc1` (configuration not stated), the Potency was 12.6 µM (active).

In the case of `Cc1ccc(CS(=O)(=O)N2CCC(C3CCNC3)CC2)cc1C` (configuration not stated), the Potency result was “inactive”.

Consider `CCOC(=O)C1CCN(C(=O)c2ccc(-c3ccc(N4CCCCCC4)nc3)cc2)CC1`, for which the Potency result was “inactive”.

Consider `Cc1ccccc1CN1CCOc2cc([S+](=O)([O-])N(C)C)ccc2C1`, for which the Potency entry is “inactive”.

Consider `CCCNC(=O)C(NC(=O)c1cccc(OC)c1)C1CCN(C(=O)c2ccccc2F)CC1` (configuration not stated), for which the Potency result was “inactive”.

For the compound `Cc1nc(-c2ccccc2)n(CC(=O)NCc2ccc(F)cc2)c(=O)c1CCO`, the Potency result is “inactive”.

As for `C=CCC1(OC)CCN(C(=O)c2cnn3cc(CN(CC)CC)cnc23)CC1`, the Potency result was “inactive”.

Consider `N#Cc1cc2c(nc1N1CCN(C3CCCC3)C(CCO)C1)CCCC2` (configuration not stated), for which the Potency entry is “inactive”.

For `COc1ccc(C)cc1NC(=O)Cn1nc2n(c1=O)CCCC2`, the Potency result was “inactive”.

Turning to `CCc1cccc(C)c1NC(=O)Cn1ccn2nc(-c3ccc(F)cc3)c(CO)c2c1=O`, the Potency result was “inactive”.

In the case of `COc1cc(=O)n2c(c1C(=O)Nc1cc(C)ccc1C)CCCC2`, the Potency result is “inactive”.

Consider `O=C(NC1CCCN(c2cc(-c3ccc(F)cc3)[nH]n2)C1)c1ccc(Br)cc1` (configuration not stated), for which the Potency entry was “inactive”.

In the case of `Cn1cnc(S(=O)(=O)N2CCC(N(C(=O)C3CC3)C3CCOCC3)CC2)c1`, the Potency entry was “inactive”.

On to `Cc1nn(-c2ccc(C(C)C)cc2)c(C)c1[C@@H]1C=C[C@@H](NC(=O)Nc2ccccc2)C1`, for which the Potency was 3.55 µM (active).

For `O=C(NCC1Cn2cccc2C(=O)N1Cc1ccccc1)c1ccc(F)cc1` (configuration not stated), the Potency entry was “inactive”.

Turning to `COc1ccccc1-c1cc(-c2cn[nH]c2)c2cncn2c1`, the Potency result is “inactive”.

In the case of `COc1ccc(-c2noc(-c3cccn3CC(=O)Nc3ccccc3)n2)cc1F`, the Potency result is “inactive”.

As to `COc1cc(-c2noc(-c3nc(-c4ccc5c(c4)OCO5)no3)n2)cc(OC)c1OC`, the Potency result was “inactive”.

For the compound `Cc1ccc(C(=O)NC2CCN(c3cc(-c4cccs4)[nH]n3)C2)cc1` (configuration not stated), the Potency result was “inactive”.

Regarding `COc1ccccc1OCc1cc(C(=O)NCc2n[nH]c3c2CCC3)n[nH]1`, the Potency result was “inactive”.

With `c1ccc(CN2CCNc3cc(NCc4cccnc4)ncc3C2)cc1`, the Potency result was “inactive”.

Turning to `O=C1NC2(CCN(Cc3ccccc3)C2)OCc2ccccc21` (configuration not stated), the Potency result is “inactive”.

Consider `CC(C)C(=O)N1CCCC(c2nc(-c3ccccc3)no2)CCNC(=O)CC1` (configuration not stated), for which the Potency entry was “inactive”.

As to `O=C1NCCCCCCN(Cc2ccc3c(c2)CCO3)[C@H]2CCC[C@@H]12`, the Potency result is “inactive”.

On to `Cc1ccc(C(=O)N2CCCC(c3nc(-c4ccccc4)no3)CCNC(=O)CC2)cn1` (configuration not stated), for which the Potency was 28.2 µM (active).

For the compound `Fc1ccc2oc([C@H]3CCN(C4CCOCC4)C3)nc2c1`, the Potency result is “inactive”.

Take `Cc1nn(Cc2ccccc2)c(C)c1[C@@H]1C=C[C@@H](NC(=O)NC2CCCCC2)C1`: the Potency entry was “inactive”.

With `O=C(Nc1ccccc1)N1CCN2C(=O)N(Cc3ccc(F)cc3)C[C@H]2C1`, the Potency was 50.1 µM (active).

Turning to `Cc1cccc(C(=O)N2CCCC(C(=O)N3CCN(c4ccccn4)CC3)CCNC(=O)CC2)c1` (configuration not stated), the Potency entry is “inactive”.

With `CN(C)Cc1cn2c(=O)n(C)cc(-c3cccc(OCc4ccccc4)c3)c2n1`, the Potency entry was “inactive”.

On to `Cc1ccc(CNC(=O)N2CCN(C(=O)N3CC4CC(C3)[C@H]3CCCC(=O)N3C4)CC2)cc1` (some centres not stated), for which the Potency entry is “inactive”.

For `C=CCN(C)C(=O)[C@@H](C)C1CC[C@@]2(C)Cc3sc(Nc4c(Cl)cccc4Cl)nc3[C@@H](C)[C@@H]2[C@H]1O` (some centres not stated), the Potency result was “inactive”.

On to `COc1cncc(-c2cccc(COc3ccc4c(cnn4CC[S+](C)(=O)[O-])c3)c2)c1`, for which the Potency entry was “inactive”.

On to `CN(C)c1ccc(C(=O)N2CCN(C(=O)c3nnn4c3COC(c3ccc(Cl)cc3)C4)CC2)cc1` (configuration not stated), for which the Potency entry was “inactive”.

Take `O=C(c1ccoc1)N1CCN(C(=O)c2nnn3c2COC(c2ccc(Cl)cc2)C3)CC1` (configuration not stated): the Potency entry was “inactive”.

Consider `Cc1ccc(C2Cn3nnc(C(=O)N4CCN(C(=O)COc5cccc(C)c5)CC4)c3CO2)cc1` (configuration not stated), for which the Potency result was “inactive”.

`CC(NC(=O)Cc1cccc(F)c1)C(=O)N1CCN(c2ccccn2)CC1` (configuration not stated): the Potency entry was “inactive”.

Take `O=C(NCc1ccccn1)C1CN(S(=O)(=O)c2cccs2)CC12CCCCC2` (configuration not stated): the Potency entry was “inactive”.

With `Cc1cn2nc(C(=O)NCc3ccc(F)cc3)cc2c(N2CCCC2)n1`, the Potency result is “inactive”.

For `O=C(Nc1cccc(Cl)c1)C1CCCN(c2nc3ncccc3o2)C1` (configuration not stated), the Potency entry was “inactive”.

As for `CCCNc1cc(N2CCC(CCC(=O)Nc3ccc(C)cc3)CC2)ncn1`, the Potency is 28.2 µM (active).

In the case of `COCc1nc(-c2ccc(NC(=O)Cn3nc4c(cc3=O)CCCC4)cc2)n[nH]1`, the Potency entry was “inactive”.

For the compound `COc1cc(F)ccc1-c1ccc(COc2ccc3c(cnn3CCC(=O)O)c2)cc1`, the Potency is 44.7 µM (active).

`Cc1ccc2cc(CN3CCN(CC(N)=O)CC3)c(-c3cccs3)nc2c1`: the Potency was 12.6 µM (active).

On to `CCC1=C(C(=O)OC)C(c2ccc(C)cc2C)N2C(CC(=O)N3CCOCC3)=CSC2=N1` (configuration not stated), for which the Potency entry is “inactive”.

In the case of `Cn1ccc(Nc2cc3c(cn2)CN(CCc2ccccc2)CCN3)n1`, the Potency entry was “inactive”.

As to `COc1ccc(-c2noc([C@@H]3CCCN3C(=O)CCCc3ccccc3)n2)cc1OC`, the Potency result is “inactive”.

Consider `COC(=O)c1cccc2nc([C@H]3CCN(Cc4ccccc4)C3)oc12`, for which the Potency entry is “inactive”.

In the case of `Fc1ccc(Nc2nc(-c3ccccc3F)no2)cc1`, the Potency was 2.82 µM (active).

On to `CC(C)CN1CCN(C(=O)c2cc3c(s2)CCN(C(=O)c2ccc(Cl)cc2)C3)CC1`, for which the Potency entry is “inactive”.

Regarding `Cc1cccc(-c2noc([C@@H]3Cc4nc[nH]c4CN3C(=O)Nc3ccccc3)n2)c1`, the Potency was 50.1 µM (active).

As to `CCN1CCN(C(=O)C23CCCC=C2N(C2CCCC2)C(=O)CC3)CC1` (configuration not stated), the Potency is 39.8 µM (active).

On to `Cc1cccn2c(CC(=O)NCC3CCN(c4cnn(C)c(=O)c4)C3)cnc12` (configuration not stated), for which the Potency result was “inactive”.

As for `COc1ccc(-c2nc3ccncc3[nH]2)cc1`, the Potency was 31.6 µM (active).

On to `CCn1c(CN(C)C)nnc1C1CCN(Cc2ccc(-n3ccnc3)cc2)CC1`, for which the Potency entry is “inactive”.

Consider `CN(C)C[C@@H]1CN(C)C[C@H]1NC(=O)c1cc2ccccc2[nH]1`, for which the Potency is 39.8 µM (active).

Regarding `C[C@@H](NC(=O)C1=C[C@@H](NC(=O)CC2(CC(=O)O)CCCC2)[C@@H](O)[C@H](O)C1)C(N)=O`, the Potency result is “inactive”.

`Cn1cnnc1CC1CCN(c2nnnn2-c2ccccc2)CC1`: the Potency result is “inactive”.

With `Nc1nc(C2CC(NC(=O)CCc3nc4ccc(F)cc4[nH]3)C2)cc(=O)[nH]1` (configuration not stated), the Potency result is “inactive”.

Turning to `COCCn1c(CO)nnc1C1CC(NC(=O)c2sc(C)nc2C)C1` (configuration not stated), the Potency result is “inactive”.

As for `CN1CCCN(c2ccc(C(=O)N3CCC(N4CCOCC4)CC3)cn2)CC1`, the Potency result is “inactive”.

Consider `Fc1ccc(Cc2nc3nccc(-c4ccco4)n3n2)cc1`, for which the Potency entry is “inactive”.

As to `COc1ccc(CCC(=O)N2CCC(c3n[nH]c(=O)n3-c3ccc(C)cc3)CC2)cc1`, the Potency result was “inactive”.

For `O=C(CCc1ccccc1)NCCn1cccc1-c1nc(-c2ccc3c(c2)OCO3)no1`, the Potency is 50.1 µM (active).

Take `O=C(NC1CCCN(c2cc(-c3ccccc3)[nH]n2)C1)c1cccc(Cl)c1` (configuration not stated): the Potency result was “inactive”.

`CSCc1ccc(C(=O)N[C@H]2[C@@H]3CCO[C@@H]3[C@@H]2C2CCCC2)o1`: the Potency result is “inactive”.

Consider `COc1ccc(CC(=O)NC[C@@H]2C=C(C)[C@H](Cc3nc4ccncc4[nH]3)C[C@H]2C(C)C)cc1`, for which the Potency result is “inactive”.

Regarding `CC(C)CCN1C(=O)CC[C@]2(C(=O)N3CCN(C)CC3)CCCC[C@@H]12`, the Potency result is “inactive”.

For the compound `CC(=O)N1CCc2sc(C(=O)NCc3ccc(F)cc3Cl)cc2C1`, the Potency result is “inactive”.

As for `CCOC(=O)c1ccc(NC(=O)N2Cc3[nH]cnc3C[C@H]2c2nc(-c3ccc(Cl)cc3)no2)cc1`, the Potency entry was “inactive”.

As to `COc1ccc(C(=O)N2CCC(N3CC(OC)C34CCOCC4)CC2)c(OC)c1` (configuration not stated), the Potency entry is “inactive”.

Consider `CCC(C)NC(=O)Cc1csc2nc(C)c(-c3cc(C)n(-c4ccc(C(C)C)cc4)n3)c(=O)n12` (configuration not stated), for which the Potency result is “inactive”.

`O=[N+]([O-])c1cccc(-c2noc([C@@H]3C[C@@H](O)CN3Cc3cccnc3)n2)c1`: the Potency entry was “inactive”.
